Potency data for seven compounds are collected here from PubChem BioAssay (Tox21).

Where “and” joins values, the source holds several entries; their conditions need not be identical. Equal entries are not always repeated. Values without a mark were called inactive. Records with an inconclusive call do not appear. Calls of active or inactive are those of the source. Unless noted, calls come from the whole dose curve; as a rule, active = well fitted curve in the direction sought with a large enough effect in the repeat runs; inconclusive = weak or mixed curves; inactive = no such curve, though single readings can be large; an effect the other way counts as inactive or inconclusive.

Assay [1] is described as follows: qHTS assay to identify small molecule antagonists of the progesterone receptor (PR) signaling pathway - cell viability counter screen (AID 1346798). Note: nearly all actives have a fitted effect of over 50% in size. Note: potency is the fitted concentration of half-maximal effect. Put shortly:
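Measures cytotoxicity in parallel with the PR antagonist reporter read: HEK293T PR-UAS-bla cells get compound and R5020 for 16 hr, and remaining viable cells are quantified by CellTiter-Glo luminescence.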

Assay [2] in a line: qHTS assay to identify small molecule agonists of the progesterone receptor (PR) signaling pathway - cell viability counter screen (AID 1346799; calls by dose curve; note: nearly all actives have a fitted effect of over 45% in size; note: potency is the fitted concentration of half-maximal effect). Put shortly:
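Using the same plates as the PR reporter screen, HEK293T PR-UAS-bla cells received compounds for 16 hr at 37C and were then lysed with CellTiter-Glo; luminescence was read 30 min later at room temperature.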

Assay [3] in a line: qHTS assay to identify small molecule agonists of the TGF-beta/Smad signaling pathway - cell viability counter screen (AID 1346829). Note: nearly all actives have a fitted effect of over 45% in size. Note: potency is the fitted concentration of half-maximal effect. Put shortly:
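In parallel with the Smad reporter read, viability of HEK 293T cells stably carrying SBE-bla is quantified by ATP luminescence following 5 hr compound treatment.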

The nature of assay [4]: qHTS assay to identify small molecule agonists of the TGF-beta/Smad signaling pathway (AID 1346859; active = well fitted activation curve with a large enough effect in the signal ratio in the repeat runs, not every such curve was filed as active; the % refers to the signal ratio; note: series mostly up to about 77 µM). An outline of the steps: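 Beta-lactamase reporter activity downstream of Smad binding elements was measured in stably transfected HEK 293T cells; compounds were incubated for 5 hr, substrate for 2 hr at room temperature.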
Assay [5] is described as follows: Human pregnane X receptor (PXR) small molecule agonists, qHTS cell viability counter screen (AID 1346977). Note: nearly all actives have a fitted effect of over 50% in size. Note: potency is the fitted concentration of half-maximal effect. An outline of the steps:
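After a 5hr pre-incubation, PXR-Luc HepG2 cells received compounds plus positive control in DMSO and were kept 24hr at 37C. Cell viability was quantified by fluorescence from CellTiter-Fluor added for the final hour.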

Assay [6] can be described thus: Caspase-3/7 induction in HepG2 cells by small molecules, qHTS assay (AID 1346978). Note: nearly all actives have a fitted effect of over 15% in size. Note: potency is the fitted concentration of half-maximal effect. An outline of the steps: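 Wild-type HepG2 cells (2,000/well) were settled 5 h at 37 C, 5% CO2, then exposed to compounds in DMSO for 17 h. Caspase-3/7 activity was read by luminescence 30 min after adding Caspase-Glo 3/7 reagent at room temperature.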
Assay [7] is described as follows: Caspase-3/7 induction in CHO-K1 cells by small molecules, qHTS cell viability counter screen (AID 1346979). Note: nearly all actives have a fitted effect of over 35% in size. Note: potency is the fitted concentration of half-maximal effect. An outline of the steps: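 Multiplexed with Caspase-Glo 3/7 in CHO-K1 cells, this counter screen added CellTiter-Fluor after 16hr of compound exposure and recorded fluorescence 1hr later.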
The nature of assay [8]: Caspase-3/7 induction in CHO-K1 cells by small molecules, qHTS assay (AID 1346980). Note: nearly all actives have a fitted effect of over 15% in size. Note: potency is the fitted concentration of half-maximal effect. Put shortly: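 Wild-type cells were seeded at 1,500 per well and settled 5 hr at 37 C, 5% CO2, then exposed to DMSO-dissolved compounds for 17 hr. Caspase-Glo 3/7 reagent was added, and luminescence was read after 30min at room temperature.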
The target of assay [9] is Nuclear receptor subfamily 1 group I member 2 (Homo sapiens) (UniProt O75469). Nature of the assay: Human pregnane X receptor (PXR) small molecule agonists, qHTS assay (AID 1346982). Note: nearly all actives have a fitted effect of over 35% in size. Note: potency is the fitted concentration of half-maximal effect. An outline of the steps:
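PXR-Luc HepG2 reporter cells (CYP3A4-driven luciferase) in 5% charcoal-stripped FBS medium, plated 5 h before compound addition, then treated 24 h at 37C. Luciferase read by ONE-Glo luminescence after 30 min at room temperature.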

The target of assay [10] is Cytochrome P450 2C19 (Homo sapiens) (UniProt P33261). Nature of the assay: Cytochrome P450 Family 2 Subfamily C Member 19 (CYP2C19) small molecule antagonists: luciferase reporter qHTS assay (AID 1671197). Note: nearly all actives have a fitted effect of over 65% in size. Note: potency is the fitted concentration of half-maximal effect. Put shortly:
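Compounds were tested on CYP2C19 activity via proluciferin conversion to luciferin. The 37C, 1 h reaction followed NADPH addition; detection reagent stopped it.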

Assay [11] has as its target Progesterone receptor (Homo sapiens) (UniProt P06401). Nature of the assay: qHTS assay to identify small molecule antagonists of the progesterone receptor (PR) signaling pathway (AID 1346795; active = well fitted inhibition curve with a large enough effect in the signal ratio in the repeat runs, not every such curve was filed as active; the % refers to the signal ratio; note: potency is the fitted concentration of half-maximal effect). Put shortly: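 Screening used a GripTite HEK293T line with PR-responsive UAS-beta-lactamase. Cells were challenged with compound in the presence of 1 nM R5020 final for 16 hr at 37C; B/G FRET substrate, 2 hr room temperature, fluorescence.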

Assay [12] concerns the target Thyrotropin-releasing hormone receptor (Homo sapiens) (UniProt P34981). The assay is described as follows: qHTS assay to identify small molecule agonists of the thyrotropin-releasing hormone receptor (TRHR) signaling pathway (AID 1346891; calls by dose curve; note: series mostly up to about 58 µM). An outline of the steps: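 Overnight-plated (18 h, 37 °C, 5% CO2) TRHR-Hek293 cells; 2 h calcium dye at 37 °C; compound in DMSO; 3-min kinetic fluorescence read.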

The target of assay [13] is Nuclear receptor subfamily 1 group I member 2 (Rattus norvegicus) (UniProt Q9R1A7). Nature of the assay: Rat pregnane X receptor (rPXR) activation by small molecules, qHTS assay (AID 1346983). Note: potency is the fitted concentration of half-maximal effect; nearly all actives have a fitted effect of over 20% in size. The settings on record: rPXR luciferase reporter cells, One-Glo luminescence, 24 h; max activation: active compounds read high. Put shortly: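 Cell-based rPXR luciferase reporter assay, 2,000 cells per well, rested 5hr at 37 C before compound addition in DMSO, then 24 hr at 37 C. One-Glo reagent was added and luminescence read after 30 min at room temperature.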
Chain of Nuclear receptor subfamily 1 group I member 2 (Rattus norvegicus) (Q9R1A7 whole entry, looked up): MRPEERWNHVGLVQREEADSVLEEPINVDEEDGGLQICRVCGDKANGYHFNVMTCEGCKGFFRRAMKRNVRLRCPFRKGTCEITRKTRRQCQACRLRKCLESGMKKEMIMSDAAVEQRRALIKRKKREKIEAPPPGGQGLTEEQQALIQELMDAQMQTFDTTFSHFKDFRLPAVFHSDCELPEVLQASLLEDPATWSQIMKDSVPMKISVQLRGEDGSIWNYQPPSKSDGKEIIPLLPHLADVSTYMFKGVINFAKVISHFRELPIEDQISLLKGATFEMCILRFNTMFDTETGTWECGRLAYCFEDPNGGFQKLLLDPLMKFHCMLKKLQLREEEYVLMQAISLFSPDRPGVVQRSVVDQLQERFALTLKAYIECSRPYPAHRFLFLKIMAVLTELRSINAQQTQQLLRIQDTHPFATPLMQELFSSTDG

Assay [14] can be described thus: qHTS assay to identify small molecule antagonists of the TGF-beta/Smad signaling pathway - cell viability counter screen (AID 1346824). Note: nearly all actives have a fitted effect of over 50% in size. An outline of the steps:
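SBE-bla HEK 293T cells were plated overnight at 37 C, then given compounds in DMSO plus TGF-beta1 (added as 0.25 ng/mL solution) for 5 hr. After the bla read, CellTiter-Glo was added to the same wells and luminescence read after 30 min at room temperature.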

Assay [15] concerns the target Thyrotropin-releasing hormone receptor (Homo sapiens) (UniProt P34981). The assay is described as follows: qHTS assay to identify small molecule antagonists of the thyrotropin-releasing hormone receptor (TRHR) signaling pathway (AID 1346877; active = well fitted inhibition curve with a large enough effect in the repeat runs, not every such curve was filed as active; note: series mostly up to about 51 µM). Put shortly: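 TRHR-expressing HEK293 cells loaded with calcium dye for 2 h at 37 C; compounds pre-incubated 5 min at room temperature before TRH challenge at 1 nM final. Intracellular calcium fluorescence read kinetically for 3 min; 15 concentrations in triplicate.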

A short description of assay [16]: Caspase-3/7 induction in HepG2 cells by small molecules, qHTS cell viability counter screen (AID 1346981). Note: nearly all actives have a fitted effect of over 30% in size. Note: potency is the fitted concentration of half-maximal effect. Put shortly: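 Wild-type HepG2 cells, 2,000/well, settled 5 hr at 37 C, 5% CO2 before compound addition. Viability read by CellTiter-Fluor fluorescence, reagent added after 16 hr compound exposure, then 1 hr at 37C, in the same wells as the caspase read.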

Assay [17] deals with Cytochrome P450 2D6 (Homo sapiens) (UniProt P10635). Nature of the assay: Cytochrome P450 Family 2 Subfamily D Member 6 (CYP2D6) small molecule antagonists: luciferase reporter qHTS assay (AID 1671196). Note: nearly all actives have a fitted effect of over 50% in size. Note: potency is the fitted concentration of half-maximal effect. Put shortly:
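Cell-free P450-Glo system: CYP2D6 with proluciferin substrate was pre-incubated with compound for 10 min, then reacted with NADPH regeneration for 1 h at room temperature. Luciferin product was detected after 20 min, and data were reported as relative luminescence units.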

Chain of Cytochrome P450 2D6 (Homo sapiens) (P10635 whole entry, looked up): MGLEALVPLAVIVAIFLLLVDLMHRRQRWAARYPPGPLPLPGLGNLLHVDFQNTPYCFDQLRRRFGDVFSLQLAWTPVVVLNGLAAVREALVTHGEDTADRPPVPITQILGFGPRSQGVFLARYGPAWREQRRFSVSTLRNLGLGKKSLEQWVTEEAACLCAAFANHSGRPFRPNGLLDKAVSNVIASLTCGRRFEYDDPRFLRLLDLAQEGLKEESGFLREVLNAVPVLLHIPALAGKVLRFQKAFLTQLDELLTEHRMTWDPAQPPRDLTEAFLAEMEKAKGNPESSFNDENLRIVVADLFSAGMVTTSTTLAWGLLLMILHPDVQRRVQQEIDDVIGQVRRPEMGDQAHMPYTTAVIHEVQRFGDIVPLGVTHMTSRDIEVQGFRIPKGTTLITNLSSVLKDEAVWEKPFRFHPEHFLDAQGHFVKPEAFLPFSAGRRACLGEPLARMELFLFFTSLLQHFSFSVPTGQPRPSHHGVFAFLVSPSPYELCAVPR
Chain of Progesterone receptor (Homo sapiens) (P06401 whole entry, looked up): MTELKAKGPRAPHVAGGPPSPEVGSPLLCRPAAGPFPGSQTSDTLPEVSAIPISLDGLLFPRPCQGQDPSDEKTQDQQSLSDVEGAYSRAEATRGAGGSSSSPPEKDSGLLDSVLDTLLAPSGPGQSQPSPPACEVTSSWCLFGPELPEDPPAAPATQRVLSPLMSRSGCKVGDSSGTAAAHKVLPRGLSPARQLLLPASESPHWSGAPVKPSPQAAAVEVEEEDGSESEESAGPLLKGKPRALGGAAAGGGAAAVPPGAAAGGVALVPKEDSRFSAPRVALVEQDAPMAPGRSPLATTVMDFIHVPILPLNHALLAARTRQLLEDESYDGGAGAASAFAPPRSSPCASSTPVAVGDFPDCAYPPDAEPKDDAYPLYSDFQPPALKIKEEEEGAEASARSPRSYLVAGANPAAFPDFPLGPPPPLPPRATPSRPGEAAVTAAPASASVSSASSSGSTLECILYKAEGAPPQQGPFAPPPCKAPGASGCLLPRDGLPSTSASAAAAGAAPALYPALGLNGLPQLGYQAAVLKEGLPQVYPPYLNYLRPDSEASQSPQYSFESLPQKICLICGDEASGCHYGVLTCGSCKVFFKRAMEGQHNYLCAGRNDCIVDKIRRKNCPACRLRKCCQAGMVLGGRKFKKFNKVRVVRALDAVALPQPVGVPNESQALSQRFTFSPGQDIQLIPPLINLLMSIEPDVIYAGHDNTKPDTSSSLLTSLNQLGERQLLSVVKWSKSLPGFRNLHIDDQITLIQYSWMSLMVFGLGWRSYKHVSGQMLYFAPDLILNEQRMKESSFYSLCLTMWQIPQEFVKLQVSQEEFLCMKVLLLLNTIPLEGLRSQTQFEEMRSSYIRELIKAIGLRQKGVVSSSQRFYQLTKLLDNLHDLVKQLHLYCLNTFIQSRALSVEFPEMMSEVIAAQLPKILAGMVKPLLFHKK
Chain of Thyrotropin-releasing hormone receptor (Homo sapiens) (P34981 whole entry, looked up): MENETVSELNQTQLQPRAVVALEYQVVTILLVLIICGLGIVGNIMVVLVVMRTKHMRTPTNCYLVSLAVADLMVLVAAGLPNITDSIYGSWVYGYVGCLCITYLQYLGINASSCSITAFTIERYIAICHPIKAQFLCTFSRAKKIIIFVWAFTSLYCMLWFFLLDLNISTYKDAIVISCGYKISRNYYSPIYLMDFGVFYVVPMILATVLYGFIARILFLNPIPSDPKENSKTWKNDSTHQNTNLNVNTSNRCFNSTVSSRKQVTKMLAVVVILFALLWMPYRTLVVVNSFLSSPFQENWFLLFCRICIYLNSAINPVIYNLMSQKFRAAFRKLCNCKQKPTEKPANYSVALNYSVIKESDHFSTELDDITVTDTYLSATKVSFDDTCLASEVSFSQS
Chain of Nuclear receptor subfamily 1 group I member 2 (Homo sapiens) (O75469 whole entry, looked up): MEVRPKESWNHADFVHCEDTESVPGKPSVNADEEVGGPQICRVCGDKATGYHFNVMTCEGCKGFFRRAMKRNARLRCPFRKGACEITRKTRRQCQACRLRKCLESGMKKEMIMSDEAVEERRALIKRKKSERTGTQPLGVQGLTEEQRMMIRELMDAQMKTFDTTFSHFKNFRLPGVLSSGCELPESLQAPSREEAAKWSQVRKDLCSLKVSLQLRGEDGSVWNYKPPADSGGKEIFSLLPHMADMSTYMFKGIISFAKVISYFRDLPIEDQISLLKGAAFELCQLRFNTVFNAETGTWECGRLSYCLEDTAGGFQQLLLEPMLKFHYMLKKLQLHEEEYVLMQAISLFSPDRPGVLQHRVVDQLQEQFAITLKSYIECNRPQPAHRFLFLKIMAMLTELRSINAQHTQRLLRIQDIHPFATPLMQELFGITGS
Chain of Cytochrome P450 2C19 (Homo sapiens) (P33261 whole entry, looked up): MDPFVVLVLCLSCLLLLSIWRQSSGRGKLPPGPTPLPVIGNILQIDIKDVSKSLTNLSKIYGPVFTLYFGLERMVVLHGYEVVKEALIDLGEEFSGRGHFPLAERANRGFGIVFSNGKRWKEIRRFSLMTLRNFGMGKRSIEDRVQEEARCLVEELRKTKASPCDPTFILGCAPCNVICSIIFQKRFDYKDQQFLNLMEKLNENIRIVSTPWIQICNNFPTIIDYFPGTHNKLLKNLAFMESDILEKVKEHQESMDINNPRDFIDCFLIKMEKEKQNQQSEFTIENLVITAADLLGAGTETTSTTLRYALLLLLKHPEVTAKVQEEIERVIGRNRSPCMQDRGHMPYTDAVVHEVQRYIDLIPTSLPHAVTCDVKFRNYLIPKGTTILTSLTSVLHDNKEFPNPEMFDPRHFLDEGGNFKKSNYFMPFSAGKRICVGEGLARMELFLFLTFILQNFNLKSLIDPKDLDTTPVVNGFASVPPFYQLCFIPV

As to `CSc1ccc2c(c1)N(CCC1CCCCN1C)c1ccccc1S2` (stereo not given), the Potency was 21.6 µM (active) and 23.7 µM (active) in [1]; 27.2 µM (active) and 21.1 µM (active) in assay [2]; 54.7 µM (active) in [3]; 19.3 µM (active) and 26.6 µM (active) in assay [5]; 30.5 µM (active) in assay [6]; 15.3 µM (active) and 29.8 µM (active) in assay [7]. Moreover, the Potency was 19.3 µM (active) in assay [8]; 9.65 µM (active) and 5.96 µM (active) in [9]; 17.8 µM (active) and 21.9 µM (active) in assay [10]. In addition, the Potency entry in [4] was “inactive”.
On to `O=C1Nc2ccc(Cl)cc2[C@@](C#CC2CC2)(C(F)(F)F)O1`, for which the Potency in assay [11] was 7.5 µM (active); in [7] it was 21.1 µM (active); in assay [13] it was 28.2 µM (active); in [10], 11 µM (active). The Potency result in [2], in assay [3], in assay [4] and in [12] was “inactive” throughout.
For the compound `CCN(CC)CCNc1ccc(CO)c2sc3ccccc3c(=O)c12`, the Potency in assay [1] was 15 µM (active); in assay [2] it was 13.3 µM (active); in assay [5] it was 7.5 µM (active); in assay [6], 13.3 µM (active); in assay [7], 23.7 µM (active); in assay [16], 13.3 µM (active). For the same compound, in assay [17], the Potency is 3.47 µM (active). In addition, the Potency result in assay [14], in assay [3], in assay [4], in assay [15], in [12] and in assay [8] was “inactive” in each case. Also, in [9], the Potency result is “inactive”.
`CC(O)C#CC(C)O` (stereo not given): the Potency entry in assay [11], in assay [1], in [2], in assay [3], in [4] and in assay [6] was “inactive” each time. In addition, the Potency entry in [8] and in [16] was “inactive” each time. Moreover, the Potency in assay [7] is 27 µM (active); in assay [9], 24.1 µM (active); in assay [17], 35.2 µM (active).
As for `COc1nccnc1CC(C)C`, the Potency entry in [1], in [2], in assay [3], in assay [4], in [12] and in [5] was “inactive” in each case. The Potency entry in assay [6], in [7], in [8], in assay [16], in assay [9] and in [17] was “inactive” in each case. Also, the Potency result in assay [10] is “inactive”.
In the case of `CN(C)c1ccc(N=Nc2ccccc2C(=O)O)cc1`, the Potency in [11] was 15.4 µM (active); in [5] it was 61.1 µM (active); in assay [7], 9.69 µM (active); in assay [9], 21.7 µM (active); in assay [10], 35.6 µM (active). Besides, the Potency result in [14], in assay [3], in assay [4], in [12], in assay [6] and in [8] was “inactive” each time.
Regarding `CCOC(=O)N1CCC(=C2c3ccc(Cl)cc3CCc3cccnc32)CC1`, the Potency in assay [11] is 13.7 µM (active); in assay [1] it was 61.1 µM (active); in assay [7], 43.3 µM (active) and 26.6 µM (active); in [16], 54.5 µM (active). Further, the Potency entry in [3], in assay [15], in assay [6] and in [8] was “inactive” in each case.
